Source: PubChem BioAssay
OTUD3 block = blocks human OTUD3 ubiquitin-rhodamine cleavage. purified OTUD3, Ub-rhodamine fluorescence, 2 h. inhibition, % at 25 µM. 47,000 tested, 0.7% active. AID 1645858
USP8 inh = blocks human USP8 ubiquitin-rhodamine cleavage; purified USP8, Ub-rhodamine cleavage fluorescence, 30 min; 47,000 tested, 4.2% active; AID 1645853; inhibition, % at 20 µM; P40818
UCHL1 block = blocks human UCHL1 ubiquitin-rhodamine cleavage. P09936. purified UCHL1, Ub-rhodamine cleavage fluorescence. inhibition, % at 20 µM. 47,000 tested, 0.2% active
USP7 inh = human USP7 deubiquitinase inhibition. Q93009. inhibition, % at 20 µM. purified USP7, Ub-rhodamine cleavage fluorescence. 47,000 tested, 0.3% active
USP10 block = inhibitors of human USP10 deubiquitinase; 47,000 tested, 1.1% active; Q14694; inhibition, % at 20 µM; purified USP10, Ub-rhodamine fluorescence, 60 min
* marks the source's active call; other numbers are inactive results. Hits are enriched below; roughly 4.9% of the tested compounds scored in any of these assays. No stated cut-off is given here; in the data, active means inhibition above about 30%; inactive means the rest.

SMILES | OTUD3 block | USP8 inh | UCHL1 block | USP7 inh | USP10 block
O=C(NC[C@H]1OC[C@@H]2CCNC[C@@H]21)c1ccnnc1 | -6 | -36 | -1 | 0 | 1
CCc1ccccc1NC(=O)CN1C(=O)CN=C(c2ccccc2)c2ccccc21 | 3 | 2 | 1 | 2 | 8
COc1ccc(-c2cn(C[C@H]3CC4CCN3C[C@@H]4C(=O)N3CCOCC3)nn2)cc1 (some centres undefined) | -1 | 4 | -2 | 2 | 0
O=C(c1nc(-c2ccncc2)no1)N1CCC2(CC1)OCCO2 | 6 | 31* | -4 | 0 | 2
CC1=C[C@H]2O[C@@H]3C[C@@H](O)[C@](C)([C@@]2(C)CC1=O)[C@@]31CO1 | -7 | 3 | -2 | 1 | 0
O=C1c2c(O)c(Cl)cc3c2[C@@]2(Oc4cc(Cl)c(O)c5c4[C@]3(O2)[C@@H]2O[C@@H]2C5=O)[C@@H]2O[C@H]12 | 84* | 54* | 92* | 93* | 69*
CCOc1ccc(C2SCC(=O)Nc3c2c(=O)[nH]n3C2CCCC2)cc1 (centres undefined) | 11 | 23 | 6 | 13 | 2
CCN(CC)C(=O)c1ccc(NC(=O)CN2CCc3cc(OC)c(OC)cc3C2)cc1 | 4 | 40* | 0 | 4 | 0
Cc1ccc(C2SCC(=O)Nc3c2c(=O)[nH]n3C2CCCCCC2)cc1 (centres undefined) | -4 | 73* | 2 | 14 | 15
Cc1nc(CN2CC[C@H]3CO[C@H](CNc4ncccn4)[C@H]3C2)cs1 | 3 | -12 | 0 | 0 | 0
CC(C)C12CN3CC(C(C)C)(CN(C1)C3c1ccccn1)C2O (centres undefined) | 0 | 47* | 2 | 7 | 2
O=C(Nc1ccccn1)c1c(O)c2ccccc2n(Cc2ccccc2)c1=O | 0 | 69* | 1 | 6 | 9
Oc1ccc(CC2CC3CCN2CC3)cc1 (centres undefined) | 1 | 5 | -2 | 0 | 1
C=Cc1cc(OC)c2c(c1)c(=O)oc1c2cc(OC)c2c(O)ccc([C@H]3OC(C)[C@@H](OC(C)=O)C(N(C)C)C3O)c21 (some centres undefined) | -147 | -328 | -78 | -132 | -9
C=C(C)[C@@H]1[C@@H]2OC(=O)[C@H]1[C@]1(O)[C@H]3O[C@H]3[C@]3(CO3)[C@]1(C)[C@@H]2O | 11 | -1 | 1 | 3 | -2
CC(C)=CCCC1(C)C=Cc2c(O)c3c(c(CC=C(C)C)c2O1)OC12C(=CC4CC1C(C)(C)OC2(C/C=C(/C)C(=O)O)C4=O)C3=O (centres undefined) | 69* | 73* | 15 | 67* | 82*
O=C(NCc1ccccn1)c1cc2cccnc2n(Cc2ccccc2)c1=O | -50 | -35 | -14 | -50 | -5
c1cnc(N2CCC23CCN(Cc2ccncc2)C3)nc1 (centres undefined) | 8 | -39 | 0 | 4 | -5
O=C1CSC(c2cccc([N+](=O)[O-])c2)c2c(n(C3CCCCCC3)[nH]c2=O)N1 (centres undefined) | 19 | 40* | 3 | 1 | 10
Cn1c(=O)[nH]c2nncnc2c1=O | -12 | 34* | 18 | -13 | 9
CC1=C(O)C(=O)C=C2C1=CC=C1[C@@]2(C)CC[C@@]2(C)[C@@H]3C[C@](C)(C(=O)O)CC[C@]3(C)CC[C@]12C | 26 | 46* | 12 | 35* | 81*
CC(C)=CCOC(C)(C)[C@H]1OC2CC[C@@]3(C)C(CCC4Cc5c([nH]c6ccccc56)[C@@]43C)C23OC3[C@@H]1O (some centres undefined) | 61* | 40* | 7 | 39* | 76*
